Source: PubChem (National Center for Advancing Translational Sciences (NCATS))
Shown are actives, neighbours in structure and some others; about 9.4% of the full set was active somewhere.
FLuc modulator: firefly luciferase modulation, counter-screen for miR-21 project | purified FLuc, Km substrates, luminescence inhibition | Potency, µM (series often up to 57.5 µM), without a hit: at the top dose activity change, negative = inhibition, actives largely listed as inhibitors | P08659 | hit rate 6.9% among 360,000;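 further: plate controls were vehicle for no effect and reference inhibitor for full effect; nearly all actives have a fitted effect of over 55% in size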
Target sequence (P08659 whole entry, looked up): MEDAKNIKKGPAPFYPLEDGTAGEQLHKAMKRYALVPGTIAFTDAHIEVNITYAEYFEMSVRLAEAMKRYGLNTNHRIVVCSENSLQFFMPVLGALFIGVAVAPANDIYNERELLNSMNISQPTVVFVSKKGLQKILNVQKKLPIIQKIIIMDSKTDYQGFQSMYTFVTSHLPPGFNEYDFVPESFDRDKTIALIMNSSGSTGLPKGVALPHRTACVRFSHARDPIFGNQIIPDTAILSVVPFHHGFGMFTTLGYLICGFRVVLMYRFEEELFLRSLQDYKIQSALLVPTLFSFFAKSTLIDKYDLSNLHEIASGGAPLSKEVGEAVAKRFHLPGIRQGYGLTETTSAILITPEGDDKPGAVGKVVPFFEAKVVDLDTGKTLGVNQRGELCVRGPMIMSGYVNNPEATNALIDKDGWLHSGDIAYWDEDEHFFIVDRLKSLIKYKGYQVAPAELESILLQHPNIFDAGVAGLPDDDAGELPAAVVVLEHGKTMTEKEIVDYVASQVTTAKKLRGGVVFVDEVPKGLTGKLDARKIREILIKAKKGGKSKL
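Purified P. pyralis luciferase, 10 nM final, with Km-level 10 uM D-luciferin and 10 uM ATP in 50 mM Tris acetate pH 7.5, 10 mM Mg acetate, 0.01% Tween-20, 0.05% BSA; 6-point qHTS titration about 60 µM downward; luminescence read.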
ELG1 DNA repair: blocks ELG1-dependent DNA repair in HEK293T cells. HEK293T ELG1-luciferase reporter, luminescence, 16 h; DNA damage induced by 5-fluorouridine. Potency, µM (series often up to 46.1 µM), without a hit: top-dose activity change, negative = inhibition, hits mostly inhibitors. hit rate 2.3% among 330,000; further: on the % scale 0 is the no-effect control and ±100 the full control effect; nearly all actives have a fitted effect of over 55% in size
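HEK293T cells expressing luciferase-tagged ELG1 (2,000/well) received 5-Fluorouridine plus compound or DMSO for 16 hr at 37 °C. Luciferase was read by ONE-Glo luminescence after 30 min at room temperature.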
ELG1 genotox: genotoxicity induction in ELG1-luciferase HEK293T cells | Potency, µM (highest dose often 46 µM), without a hit: at the top dose activity change, positive = activation, actives largely listed as activators | AID 504466 | hit rate 1.3% among 330,000 | HEK293T ELG1-luciferase reporter, luminescence, 16 h; further: % of control where 0% means no effect; nearly all actives have a fitted effect of over 60% in size
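Quantitative HTS format in 1536-well plates. HEK293T ELG1-luciferase reporter cells receive test compound and are incubated 16 hr at 37 °C, 5% CO2; ONE-Glo added, 30 min room temperature, then luminescence read.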
NPC1 promoter act: activates the NPC1 promoter; Huh7 NPC1 promoter luciferase reporter, 24 h; Potency, µM (doses to about 9.22 µM), for the others: at the highest dose activation, actives largely listed as activators; hit rate 2.4% among 320,000; AID 485313; further: % of control where 0% means no effect; nearly all actives have a fitted effect of over 60% in size
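Huh7 cells stably carrying NPC1 promoter–luciferase, plated in Opti-MEM with 10% FBS for 2 h, were exposed to compound in DMSO for 24 h at 37 °C; luciferase reagent was added for 10 min and luminescence read.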
Rab9 promoter act: activates the Rab9 promoter; AID 485297; hit rate 2.8% among 320,000; Potency, µM (titrated, usually from 9.22 µM), for the others: top-dose activation, negative = inhibition, actives largely listed as activators; Huh7 Rab9 promoter-luciferase reporter, luminescence, 24 h; further: % of control where 0% means no effect; nearly all actives have a fitted effect of over 60% in size
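Huh7 cells stably carrying Rab9 promoter–luciferase reporter, plated 1500 cells/well, compound added after 2 h and incubated 24 h at 37 °C; luciferase luminescence then read after 10 min with detection reagent.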
SMN2 splice enh: SMN2 splice variant enhancement; HEK293 SMN2-luciferase splicing reporter, luminescence, 30-36 h; Potency, µM (series often up to 46.1 µM), inactives show at the highest dose activity change, positive = activation, hits mostly activators; hit rate 2.8% among 210,000; further: % of control where 0% means no effect; nearly all actives have a fitted effect of over 55% in size
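qHTS luciferase splicing reporter: luminescence rises when SMN2 exon 7 is included in transfected HEK293 cells. Compound exposure lasted 30-36 h at 37C, with 4.5 mM final sodium butyrate as control, followed by a ONE-Glo read.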
An asterisk follows results filed as active; ? = inconclusive; . = not tested or not shown; [ ] = another dose, or the depositor's remark. The call rests on the fitted dose curve; in most records, active means well fitted curve in the direction sought with a large enough effect; inconclusive means small, poorly fitted or top-dose-only effect, or another doubt; inactive means no such curve, though single readings can be large; an effect the other way counts as inactive or inconclusive. Potency means the concentration at half of the fitted maximal effect.

SMILES | FLuc modulator | ELG1 DNA repair | ELG1 genotox | NPC1 promoter act | Rab9 promoter act | SMN2 splice enh
Cc1cc(C)c2c(N)c(C(=O)NC3CCCC3)sc2n1 | ? | -5.9% | 9.7% | 7.0% | 23.9% | 11.0%
COc1ccccc1-c1cnn2c(NC3CCCC3)cc(C)nc12 | 1.9µM* | ? | ? | ? | 2.82µM* | .
COc1ccc(-n2ccnc(NCCc3ccc(S(N)(=O)=O)cc3)c2=O)cc1 | -5.7% | . | . | . | . | .
CC(C)C[C@@H](/C=C/S(C)(=O)=O)NC(=O)[C@H](CC(C)C)NC(=O)[C@H](CC(C)C)NC(=O)OCc1ccccc1 | . | . | . | . | . | -110.6%
O=C(CSc1ncc(-c2ccc(Cl)cc2)[nH]1)Nc1ccccc1F | ? | . | . | . | . | -12.7%
COc1ccc(NC(=O)c2sc3nc(C)cc(C)c3c2N)cc1 | 3.79µM* | ? | ? | 1.58µM* | 1.26µM* | .
Cc1ccc(S(=O)(=O)NCc2ccc(C(=O)N3CCN(Cc4ccccc4)CC3)cc2)cc1 | 3.5% | ? | -13.5% | -5.4% | -11.5% | -70.0%
Cc1cccc(/C(N)=N/OC(=O)c2ccc3c(c2)OCO3)c1 | 0.19µM* | ? | 9.2µM* | 2.82µM* | 2.82µM* | 25.1µM*
CCCOc1ccc(CNC(=O)C2CCN(c3nc4ccccc4nc3C(F)(F)F)CC2)cc1 | 6.4% | . | . | . | . | .
Cc1ccc(-c2cc(C(F)(F)F)n3nc(C(=O)Nc4ccc(Cl)c(C(F)(F)F)c4)cc3n2)cc1 | -1.7% | . | . | . | . | 4.3%
COc1cccc(CNC(=O)c2ccc3nc(-c4ccc(F)cc4)c(-c4ccc(F)cc4)nc3c2)c1 | -16.7% | . | . | . | . | .
CSc1ncc(C(=O)NCc2ccc(F)cc2)c(-c2ccccc2)n1 | -0.3% | . | . | . | . | .
CC1CCCC(NC(=O)c2ccc3c(SCC(=O)O)c4c(nc3c2)CCC4)C1C (stereo not drawn) | 16.9µM* | 1.6% | 0.8% | -0.2% | -4.5% | .
CC(=O)Nc1ccc(SCC(=O)O)cc1 | 1.1% | 0.7% | -0.9% | -5.1% | 3.4% | 4.0%
Cc1cc(C)c2c(N)c(C(=O)c3ccccc3)sc2n1 | ? | ? | -1.1% | -2.4% | -3.3% | .
Cc1ccc(C(=O)Nc2sc3c(c2C(=O)O)CCC(C)C3)o1 (stereo not drawn) | . | ? | 0.7% | . | . | .
CC(C)Cc1nnc(NC(=O)C2=COCCO2)s1 | 16.9µM* | ? | ? | ? | ? | .
COc1ccc(-c2nnc(SC(C)C(=O)Nc3ccc4c(c3)OCCO4)o2)cc1 (stereo not drawn) | ? | ? | 5.8µM* | 18.1% | ? | 17.8µM*
Cc1ccc2oc(C(=O)Nc3ccc(S(=O)(=O)N4CCCCC4C)cc3)cc(=O)c2c1 (stereo not drawn) | -1.5% | . | . | . | . | 1.3%
CNc1ncncc1-c1ccc(C(=O)N(C)C)cc1 | . | . | . | . | . | -1.7%
CC(C)Cc1cc(C(=O)NCc2cccs2)no1 | 15.1µM* | ? | 16.4µM* | ? | ? | 12.6µM*
CC(C)c1ccc(C(=O)CSc2n[nH]c(-c3ccncc3)n2)cc1 | 15.1µM* | 3.6% | -1.2% | 2.5% | 2.5% | 32.8%
O=C1C(Cl)=C(N2CCOCC2)C(=O)N1CCc1ccccc1 | 19µM* | ? | ? | 13.1% | ? | 12.6µM*
Cc1cccc(Nc2c(-c3cccs3)nc3nc(C)cc(C)n23)c1 | ? | . | . | . | . | 24.2%
COc1ccc(-c2nc3cnc(N4CCNCC4)nc3n(CCC#N)c2=O)cc1 | . | . | . | . | . | -3.4%
SMILES | FLuc modulator | ELG1 DNA repair | ELG1 genotox | NPC1 promoter act | Rab9 promoter act | SMN2 splice enh
c1coc(-c2nc(-c3ccco3)c(-c3ccco3)nc2-c2ccco2)c1 | -8.2% | 18.3% | 2.3% | -1.7% | 0.4% | -8.5%
O=C(Nc1ccc(F)cc1)Nc1ccccc1C(=O)NCCN1CCNC1=O | 16.9µM* | 8.8% | -0.4% | -5.5% | 0.9% | .
N/C(=N\OC(=O)c1ccc(F)cc1)c1ccc(Br)cc1 | 2.69µM* | ? | ? | ? | ? | 19.1%
COc1cccc(NC(=O)c2ccc3c(c2)OCCO3)c1 | 0.675µM* | ? | 2.06µM* | 1.78µM* | 0.708µM* | .
Cc1cccc(N2CCN(C(=O)c3cc4c(=O)n(C)c5ccccc5c4n3C)CC2C)c1 (stereo not drawn) | -1.8% | 14.6µM* | -11.9% | -1.3% | -1.7% | -9.5%
Cc1cc(/C=C(\C#N)C(=O)NCc2ccco2)c(C)n1C1CCCC1 | 6.01µM* | ? | ? | ? | ? | -0.6%
Cc1ccc(-c2cc(C(=O)NCCCN3CCOCC3)c3ccccc3n2)cc1C | 12µM* | 9.3% | -4.0% | 4.8% | 0.9% | .
O=C(Nc1ccc2c(c1)OCO2)c1ccc(Br)o1 | 23.9µM* | ? | 18.4µM* | 2.51µM* | 2.82µM* | 11.2µM*
Cc1c2cnn(CC(=O)NCCc3ccccc3)c(=O)c2c(C)n1Cc1ccccc1 | -11.7% | . | . | . | . | 2.2%
Nc1ccc(C2=Nc3cccc4cccc(c34)N2)cc1 | 21.3µM* | -3.4% | -1.4% | 21.2% | 8.9% | .
O=C(NC1CCCCC1)C(c1cccnc1)N(C(=O)CCl)c1ccc(F)cc1 (stereo not drawn) | 3.4% | 20.6µM* | -13.3% | -37.4% | -36.6% | -17.4%[1.84 µM]
CCOc1nc(Nc2ccc(OC)c(Cl)c2)nc(N2CCN(c3ccc(OC)cc3)CC2)n1 | 0.8% | 18.4µM* | -3.9% | -4.3% | -4.1% | -8.7%
CCOc1cc(C#N)c(NC(=O)Cn2nnc(-c3ccc(C)cc3)n2)cc1OCC | -0.4% | . | . | . | . | -7.9%
CC1=C(C(=O)Nc2cc(Cl)ccc2C)C2(CCCCC2)OC1=O | -2.4% | . | . | . | . | 4.7%
